Experimental data as given in the emibetuzumab library of Makowski et al. (2022).
This is one part of the list. The hit rate among all sequences tested is not known here.

B1: VH:VL chains; a variant is named by its letters at X, in order (parent)
chain 1: QVQLVQSGAEVKKPGASVKVSCKASGYTFTDYXMHWVRQAPGQGLEWMGXVNPNXXXTTYNQKFEGRVTMTTDTSTSTAYMELRSLRSDDTAVYYCARXNXLDXWGQGTTVTVSS
chain 2: DIQMTQSPSSLSASVGDRVTITCSVSSSVSSIYLHWYQQKPGKAPKLLIYSTSNLASGVPSRFSGSGSGTDFTLTISSLQPEDFATYYCQVYSGYPLTFGGGTKVEIK

Variants of: B1
Assay: yeast display scFab, FACS + sequencing
Conditions: with MET
Summary of the method: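 Two magnetic rounds on Protein A beads coated with HGFR-Fc, followed by FACS, were used to enrich a yeast surface scFab library mutated in the heavy-chain CDRs. FACS gated the top 50% antigen-positive cells after 3 h labelling at room temperature with 1 nM HGFR-Fc and anti-Myc in PBSB plus 1% milk. Binding to the antigen was scored positive when a sequence occurred in both antigen-positive samples from deep sequencing and negative when it occurred only in the input.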

Row | Variant | antigen binding call
1 | YRGRGYGA | binds
2 | YRGRGYGF | binds
3 | DRGGGDGV | no binding
4 | YRGGGYGF | no binding
5 | YRGGGDGF | binds
6 | YTGGDDGF | no binding
7 | YEGGGYSF | no binding
8 | SETGADVA | no binding
9 | DTGRGSGV | no binding
10 | FTGRGAGV | no binding
11 | YTGRGSLD | binds
12 | YTGTSSLD | no binding
13 | YTGRGSGV | binds
14 | VTGTGSLD | no binding
15 | YRAGGASA | binds
16 | DRAGDDSA | no binding
17 | YRAGGDSA | binds
18 | YRARGASA | binds
19 | YRARSASA | binds
20 | VEGTGVGD | no binding
21 | DAGKGAVY | no binding
22 | STTGGDGV | no binding

Row | Variant | antigen binding call
23 | FAKTDAGF chain 1 G108D | no binding
24 | SGRGNAGD | no binding
25 | YATKGFGD | no binding
26 | FRTKGAAD | binds
27 | FRGEGAAD | binds
28 | YRAKGAAD | binds
29 | YRTKGAAD | binds
30 | FKGEGAAD | no binding
31 | FTAGGAAD | no binding
32 | ATGGGYVA | no binding
33 | YTRGAASD | no binding
34 | YKRGSAGD | binds
35 | YKRGAAGD | binds
36 | YRRGAAGD | binds
37 | YKRAAYGD | no binding
38 | FEKGSDVA | no binding
39 | VETEGDVY | no binding
40 | FTGEDDVY | no binding
41 | VEGGTAGS | no binding
42 | DEGGGAGS | no binding
43 | YKGGGAGS | binds
44 | YKGKGYVD | no binding

Row | Variant | antigen binding call
45 | DAGGGSSS | no binding
46 | YKGKGAGS | binds
47 | DKEGGSSS | no binding
48 | YKGRSSSS | binds
49 | YKGKGSVS | binds
50 | YEKEDYLA chain 1 G108D | no binding
51 | FAKEGDGD | no binding
52 | YKGKGSGS | binds
53 | YKRGGAGS | binds
54 | YKGKGSSS | binds
55 | YARGGAGA | no binding
56 | YKGKGSGA | binds
57 | VKAGGDGS | no binding
58 | YTGTGSGA | no binding
59 | DTAESDLD | no binding
60 | SEARSSWV | no binding
61 | AKGRAAAS chain 1 D103N | no binding
62 | YKGKGAWS | binds
63 | VKGRADGS | no binding
64 | YKGRAAGS | binds
65 | DKEGGDAV | no binding
66 | FEKEGDAA | no binding

Row | Variant | antigen binding call
67 | YRARGSGV | binds
68 | YTARDVGV | no binding
69 | YTERGFGV | no binding
70 | YRARGFGV | binds
71 | YRARGYGV | binds
72 | YRARGVGV | binds
73 | YRARGAGV | binds
74 | YAAGGDGV | no binding
75 | YRARSAWV | binds
76 | YRAETDGV | no binding
77 | YRARGAWV | binds
78 | YRARGDGV | binds
79 | SEEGTAGD | no binding
80 | YAKGDYSV | no binding
81 | SETTDSLD | no binding
82 | AAEGDAAD | no binding
83 | AGGRGDVD | no binding
84 | ARGRGAAD | binds
85 | ARGRGAAS | binds
86 | SGGRTYGV | no binding
87 | YRGGGDSV | binds
88 | YTGGGDGV | no binding

Row | Variant | antigen binding call
89 | YRGGGDWV | binds
90 | YRGGDDSV | no binding
91 | YRGRGDSV | binds
92 | YEGGGDWV | no binding
93 | VRGGGDWV | no binding
94 | YTETGDSV | no binding
95 | SETKGDWA | no binding
96 | VTTKSDAV | no binding
97 | DEKGGSSA | no binding
98 | DTTRGAVA | no binding
99 | FRRGGAWY | binds
100 | YRRGDAWY | binds
101 | FRKRGAWY | binds
102 | DRRGDAVY | no binding
103 | FRAGGAWY | binds
104 | YAGGGDGA | no binding
105 | FTKGSAGY | no binding
106 | FRRGGAGY | binds
107 | FRAGGAVY | binds
108 | FRGEAVVY | no binding
